Assay results reported in PubChem BioAssay (EPA / NIEHS).
The source made the active and inactive calls. The calls were made as follows: active = hit-call score of the fitted dose curve at least 0.9, where 1 is the maximum; inactive = score below 0.9.

What was measured:
Settings in all cases: mRNA level, 48 h; actives raise or lower the signal
MYC, MYC (gene 4609) = test: LTEA_HepaRG_MYC: Life Technologies and Expression Analysis (LTEA) Assay for MYC using HepaRG (AID 2283518)
In short: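 Expression changes were scored by TaqMan qRT-PCR with ACTB, GAPDH and POLR2A normalization. Cultures in serum-free induction medium received duplicate 8-point concentration series, highest 100 uM, for 48 h; DMSO (0.5%) served as baseline.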

[1] = read-out: matrix metalloproteinase-3 (MMP3), MMP3 (gene 4314); test: LTEA_HepaRG_MMP3: Life Technologies and Expression Analysis (LTEA) Assay for matrix metalloproteinase-3 (MMP3) using HepaRG (AID 2283519)
In short: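 Differentiated human HepaRG cells, plated 48 h on collagen I, were exposed in duplicate for 48 h in serum-free induction medium to eight half-log concentrations up to 100 uM in 0.5% DMSO. MMP3 mRNA was quantified by TaqMan qRT-PCR, normalised to ACTB, GAPDH and POLR2A.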

[2] = read-out: Paternally Expressed 10 (PEG10), PEG10 (gene 23089); test: LTEA_HepaRG_PEG10: Life Technologies and Expression Analysis (LTEA) Assay for Paternally Expressed 10 (PEG10) using HepaRG (AID 2283520)
In short: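 Differentiated HepaRG cells exposed 48 h in serum-free induction medium to eight half-log concentrations topping at 100 uM, 0.5% DMSO, in duplicate. PEG10 mRNA quantified by TaqMan qRT-PCR, normalized to ACTB, GAPDH and POLR2A; bidirectional fit versus DMSO.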

[3] = read-out: Nuclear factor NF-kappa-B p105 subunit (Homo sapiens) (UniProt P19838); test: LTEA_HepaRG_NFKB1: Life Technologies and Expression Analysis (LTEA) Assay for Nuclear Factor Kappa B Subunit 1 (NFKB1) using HepaRG (AID 2283521)
In short: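 Differentiated human HepaRG cells were exposed for 48 h in serum-free induction medium to eight concentrations (top 100 uM, half-log steps, 0.5% DMSO), in duplicate. NFKB1 mRNA was measured by TaqMan qRT-PCR, normalized to ACTB/GAPDH/POLR2A, and fitted bidirectionally against DMSO.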

[4] = read-out: Protein phosphatase 2A (PPP2R4), PTPA (gene 5524); test: LTEA_HepaRG_PPP2R4: Life Technologies and Expression Analysis (LTEA) Assay for Protein phosphatase 2A (PPP2R4) using HepaRG (AID 2283522)
In short: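 Differentiated human HepaRG cells in serum-free induction medium were exposed 48 h to 8 concentrations (top 100 µM, half-log steps, duplicate) in 0.5% DMSO. PPP2R4 mRNA was measured by TaqMan qRT-PCR, normalised to ACTB, GAPDH and POLR2A, and fitted bidirectionally versus DMSO.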

[5] = read-out: Phosphatase and tensin (PTEN), PTEN (gene 5728); test: LTEA_HepaRG_PTEN: Life Technologies and Expression Analysis (LTEA) Assay for Phosphatase and tensin (PTEN) using HepaRG (AID 2283523)
In short: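 Differentiated human HepaRG cells, plated 48 h then switched to serum-free induction medium, were exposed in duplicate for 48 h to eight half-log concentrations up to 100 uM in 0.5% DMSO. PTEN mRNA measured by TaqMan qRT-PCR, normalized to ACTB/GAPDH/POLR2A, bidirectional fit versus DMSO.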

[6] = read-out: solute carrier (SLC22A1), SLC22A1 (gene 6580); test: LTEA_HepaRG_SLC22A1: Life Technologies and Expression Analysis (LTEA) Assay for solute carrier (SLC22A1) using HepaRG (AID 2283524)
In short: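 Human HepaRG cells were plated 48 h, switched to serum-free induction medium, then exposed in duplicate for 48 h to 8-point half-log series from 100 uM in 0.5% DMSO. SLC22A1 mRNA measured by qRT-PCR, normalized to ACTB/GAPDH/POLR2A, fitted bidirectionally versus DMSO.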

[7] = read-out: Pyruvate Dehydrogenase Kinase 4 (PDK4), PDK4 (gene 5166); test: LTEA_HepaRG_PDK4: Life Technologies and Expression Analysis (LTEA) Assay for Pyruvate Dehydrogenase Kinase 4 (PDK4) using HepaRG (AID 2283525)
In short: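 Differentiated human HepaRG cells, pre-cultured 48 h, were exposed in duplicate for 48 h in serum-free induction medium to eight half-log concentrations up to 100 uM in 0.5% DMSO. PDK4 mRNA was quantified by qRT-PCR, normalized to ACTB, GAPDH and POLR2A, bidirectional fitting versus DMSO.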

[8] = read-out: NAD(P)H dehydrogenase [quinone] 1 (NQO1), NQO1 (gene 1728); test: LTEA_HepaRG_NQO1: Life Technologies and Expression Analysis (LTEA) Assay for NAD(P)H dehydrogenase [quinone] 1 (NQO1) using HepaRG (AID 2283526)
In short: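 Differentiated human HepaRG cells in serum-free induction medium, dosed in duplicate for 48 h at 8 half-log concentrations up to 100 uM in 0.5% DMSO. NQO1 mRNA by qRT-PCR normalized to ACTB, GAPDH, POLR2A; bidirectional fit versus DMSO baseline.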

[9] = read-out: Nuclear factor erythroid 2-related factor 2 (Homo sapiens) (UniProt Q16236); test: LTEA_HepaRG_NFE2L2: Life Technologies and Expression Analysis (LTEA) Assay for Nuclear factor erythroid 2-related factor 2 (NFE2L2) Transcription Factor using HepaRG (AID 2283527)
In short: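 Differentiated human HepaRG cells in serum-free induction medium were exposed for 48 h to eight concentrations (top 100 uM, half-log dilutions, 0.5% DMSO), in duplicate. NFE2L2 mRNA was quantified by TaqMan qRT-PCR, normalized to ACTB, GAPDH and POLR2A, with bidirectional fitting versus DMSO.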

Measured: AC50

Chain of Nuclear factor NF-kappa-B p105 subunit (Homo sapiens) (P19838 whole entry, looked up): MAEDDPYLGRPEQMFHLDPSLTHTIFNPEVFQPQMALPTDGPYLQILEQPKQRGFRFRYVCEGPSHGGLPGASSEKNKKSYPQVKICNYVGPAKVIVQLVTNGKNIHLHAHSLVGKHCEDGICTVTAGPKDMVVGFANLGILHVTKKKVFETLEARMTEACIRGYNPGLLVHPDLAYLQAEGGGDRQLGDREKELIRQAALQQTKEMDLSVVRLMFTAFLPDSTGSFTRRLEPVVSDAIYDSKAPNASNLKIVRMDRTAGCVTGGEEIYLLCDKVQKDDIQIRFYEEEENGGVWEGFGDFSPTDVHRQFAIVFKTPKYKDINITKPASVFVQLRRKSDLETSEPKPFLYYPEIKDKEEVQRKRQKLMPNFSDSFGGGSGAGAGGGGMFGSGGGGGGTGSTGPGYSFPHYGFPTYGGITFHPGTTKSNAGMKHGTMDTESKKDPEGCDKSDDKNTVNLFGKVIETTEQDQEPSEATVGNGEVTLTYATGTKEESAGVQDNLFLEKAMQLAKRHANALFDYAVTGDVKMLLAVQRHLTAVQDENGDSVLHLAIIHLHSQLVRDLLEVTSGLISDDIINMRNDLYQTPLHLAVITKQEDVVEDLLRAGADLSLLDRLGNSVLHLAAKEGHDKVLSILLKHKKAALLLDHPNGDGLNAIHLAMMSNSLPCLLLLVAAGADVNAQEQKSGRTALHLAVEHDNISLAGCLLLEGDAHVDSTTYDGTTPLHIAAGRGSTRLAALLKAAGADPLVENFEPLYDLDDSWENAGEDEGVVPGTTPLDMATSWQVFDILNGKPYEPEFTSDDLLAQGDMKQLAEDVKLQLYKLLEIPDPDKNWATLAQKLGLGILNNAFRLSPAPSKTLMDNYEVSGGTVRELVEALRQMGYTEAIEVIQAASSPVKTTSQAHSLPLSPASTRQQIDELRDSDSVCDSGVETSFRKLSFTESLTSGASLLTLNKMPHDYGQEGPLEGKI
Chain of Nuclear factor erythroid 2-related factor 2 (Homo sapiens) (Q16236 whole entry, looked up): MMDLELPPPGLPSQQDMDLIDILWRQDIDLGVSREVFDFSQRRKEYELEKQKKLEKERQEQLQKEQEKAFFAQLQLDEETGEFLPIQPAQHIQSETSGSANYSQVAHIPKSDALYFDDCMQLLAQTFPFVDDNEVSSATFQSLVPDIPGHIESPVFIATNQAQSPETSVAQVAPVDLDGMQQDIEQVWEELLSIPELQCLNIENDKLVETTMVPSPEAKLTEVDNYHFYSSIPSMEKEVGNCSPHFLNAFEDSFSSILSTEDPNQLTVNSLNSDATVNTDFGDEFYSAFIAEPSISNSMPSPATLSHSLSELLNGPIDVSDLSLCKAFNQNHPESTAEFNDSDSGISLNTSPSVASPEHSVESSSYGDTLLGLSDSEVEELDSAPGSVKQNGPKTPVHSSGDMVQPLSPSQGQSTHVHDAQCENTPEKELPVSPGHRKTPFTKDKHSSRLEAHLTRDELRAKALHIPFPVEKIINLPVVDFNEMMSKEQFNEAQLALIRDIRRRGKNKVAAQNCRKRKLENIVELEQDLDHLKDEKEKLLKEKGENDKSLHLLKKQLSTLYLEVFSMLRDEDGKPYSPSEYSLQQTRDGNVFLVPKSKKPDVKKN

OCCOCCOCCO
inactive: all assays above

OC[C@H]1O[C@@](CO)(O[C@H]2O[C@H](CO)[C@@H](O)[C@H](O)[C@H]2O)[C@@H](O)[C@@H]1O
inactive: all assays above

CCCCOC(=O)c1ccccc1
inactive: all assays above

CCCC(CCC)C(=O)O
inactive: all assays above

NC(N)=O
inactive: all assays above

OCc1ccccc1
inactive: all assays above

CCCCCOC(C)=O
inactive: all assays above

O=C(O)c1cccc(C[C@@H]2COc3ccc(OCc4nc5cc(F)ccc5s4)cc3[C@@H]2O)c1
active: [2] 50 µM | [6] 93.4 µM
inactive: all other assays above

CCCCC(CC)C(=O)OCCOCCOCCOC(=O)C(CC)CCCC (stereo not given)
inactive: all assays above

C=CCc1cc(S(=O)(=O)c2ccc(O)c(CC=C)c2)ccc1O
active: MYC, MYC (gene 4609) 90 µM | [1] 92.2 µM | [2] 71 µM | [5] 50 µM | [6] 89 µM | [7] 81.1 µM
inactive: [3] | [4] | [8] | [9]

c1ccc2cc3ccccc3cc2c1
inactive: all assays above

CCN(CC)C(=S)SSC(=S)N(CC)CC
inactive: all assays above

Cc1nc(-c2ccccn2)ncc1C(=O)Nn1cc(C)c2cc(F)ccc21
active: [2] 34.2 µM | [6] 77.7 µM
inactive: all other assays above

Cc1ccc(S(=O)(=O)NC(=O)NN2CCCCCC2)cc1
inactive: all assays above

COS(C)(=O)=O
inactive: all assays above

CCCOc1ccc(S(=O)(=O)N2CCN(CC)CC2)cc1-c1nc2c(CC)n(Cc3ccccn3)nc2c(=O)[nH]1
active: [7] 31.3 µM | [9] 25 µM
inactive: all other assays above

Cc1nccn1-c1ccc(Sc2cccc(C3(C(N)=O)CCOCC3)c2)cc1
active: MYC, MYC (gene 4609) 9.67 µM | [2] 2.9 µM | [3] 3.18 µM | [4] 27.7 µM | [5] 28 µM | [6] 11.2 µM | [8] 18.6 µM
inactive: [1] | [7] | [9]

NC(=O)NN=Cc1ccc([N+](=O)[O-])o1
active: MYC, MYC (gene 4609) 0.151 µM | [1] 0.256 µM | [8] 11.4 µM
inactive: all other assays above

O=C(O)[C@H](O)[C@@H](O)C(=O)O
inactive: all assays above

OC(CCl)CCl
inactive: all assays above

CCCCCCCC/C=C\CCCCCCCC(=O)OC[C@@H](O)[C@H]1OC[C@H](O)[C@H]1O
inactive: all assays above
